# KDM4E inh – blocks human JMJD2E demethylase activity; B2RXH2; JMJD2E catalytic domain, FDH-coupled NADH fluorescence (FDH is formaldehyde dehydrogenase); Potency, µM (highest dose often 57.1 µM), for the others: at the highest dose activity change, negative = inhibition, actives largely listed as inhibitors; 230,000 tested, 1.6% active; active = well fitted inhibition curve with a large enough effect, not every such curve was filed as active; inconclusive = small, poorly fitted or top-dose-only effect, or another doubt; inactive = no such curve, though single readings can be large or run the other way;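 also: potency is read from the fitted curve at half-maximal effect; 0% = wells with enzyme and -100% = buffer wells without enzyme; nearly all actives have a fitted effect of over 50% in size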
# PI5P4Ka inh – inhibitors of human PI5P4K alpha; PI5P4Kalpha enzyme, ADP-Glo luminescence, 60 min; active compounds read low; P48426; 330,000 tested, 1.2% active; max response, %; active = max response of -50% or lower; inconclusive = between -30% and -50%; inactive = -30% or higher; also: value at the top dose of about 77 µM; % is scaled to controls: 0 for no effect and ±100 for the full control effect
#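 Reactions run in 0.038 M HEPES pH 7.4, 0.28 mM EGTA, 0.1% CHAPS and 5% DMSO, with PI5P4Kalpha, substrate, compound and 5 microM ATP final, one hour at room temperature. Readout is ADP-Glo luminescence.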
# BAZ2B block – blocks human BAZ2B; AlphaScreen BAZ2B-H3K14Ac peptide displacement; Potency, µM (titrated, usually from 114 µM), inactives show at the highest dose activity change, negative = inhibition, most hits filed as inhibitors; 360,000 tested, 4.4% active; AID 504333; also: potency is read from the fitted curve at half-maximal effect; % is scaled to controls: 0 for no effect and ±100 for the full control effect; nearly all actives have a fitted effect of over 60% in size
#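 Inhibition is scored as reduced AlphaScreen emission. The BAZ2B/b-H3(5-23)K14Ac complex (50 nM each) in PBS pH 7.4, 0.01% Tween-20 meets compound (up to 110 uM) for 30 min at RT before bead addition.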
# HP1b binding inh – HP1-beta chromodomain-methylated histone interaction inhibition | Potency, µM (series often up to 114 µM), for the others: top-dose activity change, negative = inhibition, usual class: inhibitors | 390,000 tested, 0.56% active | AlphaScreen HP1-beta / biotin-H3K9me3 peptide binding | AID 540317; also: potency is read from the fitted curve at half-maximal effect; nearly all actives have a fitted effect of over 70% in size
#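 AlphaScreen: HP1-beta (50 nM) preformed 30 min with biotin-H3(1-18)K9me3 peptide (50 nM) in PBS pH 7.4, 0.01% Tween-20. Compound added for 30 min at RT, then streptavidin donor/nickel chelate acceptor beads (10 ug/mL) for 30 min.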
# L3MBTL1 inh – inhibitors of human L3MBTL1; Q9Y468; AlphaScreen L3MBTL1–H3K9me1 peptide binding; 230,000 tested, 0.66% active; Potency, µM (titrated, usually from 57.1 µM), for inactives: at the highest dose activity, negative = inhibition, most hits filed as inhibitors; also: potency is read from the fitted curve at half-maximal effect; % is scaled to controls: 0 for no effect and ±100 for the full control effect; nearly all actives have a fitted effect of over 60% in size
#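 L3MBTL1 50 nM + b-AHA-H3(1-15)K9me1 75 nM, 30 min RT; compound added, 30 min RT; streptavidin donor/Ni-chelate acceptor beads 10 ug/mL each final, 30 min RT dark; AlphaScreen read.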
# JMJD2A Tudor inh – blocks the human JMJD2A Tudor domain; AlphaScreen JMJD2A-Tudor / H3K4me3 peptide binding; Potency, µM (series often up to 114 µM), for inactives: top-dose activity change, negative = inhibition, most hits filed as inhibitors; 390,000 tested, 4.4% active; AID 504339; also: potency is read from the fitted curve at half-maximal effect; % is scaled to controls: 0 for no effect and ±100 for the full control effect; nearly all actives have a fitted effect of over 50% in size
# * marks the source's active call; other numbers are inactive results; ? = inconclusive; · = no result shown; [ ] = dose if it differs, or a comment. Sampled rows, rich in hits. Any-hit rate of the full collection: about 5.7%. Unless noted, calls follow the shape of the dose curve; as a rule, active = well fitted inhibition curve with a large enough effect; inconclusive = small, poorly fitted or top-dose-only effect; inactive = no such curve, though single readings can be large or run the other way.
SMILES,KDM4E inh,PI5P4Ka inh,BAZ2B block,HP1b binding inh,L3MBTL1 inh,JMJD2A Tudor inh
O=C(O)CN1C(=O)/C(=C\C(Br)=C\c2ccccc2)SC1=S,·,-28,45µM*,?,·,?
COc1ccc(/C=C/C(=O)c2cc3c(cc2N)OCO3)cc1,22µM*,11,22µM*,40µM*,·,28µM*
Cc1cc(O)c(C(=O)/C=C/c2ccc(C(C)C)cc2)c(=O)o1,·,-63*,2%,25%,·,-29%
Cc1cccc(N2CCN(C3(c4ccccc4)C(=O)c4ccccc4C3=O)CC2)c1C,·,·,-17%[57.1 µM],-16%,·,?
NC(=O)C1(N2CCCCC2)CCN(C(=O)Nc2ccc(Cl)c(Cl)c2)CC1,·,·,-4%,19%,·,-19%
Cn1cc(C(=O)N/N=C/C2=C(N3CCOCC3)C(=C\c3ccccc3)/CC2)ccc1=O,0%,-5,-4%,14%,2%,-18%
Cc1cccc(NC(=O)c2ccc(NCCO)c([N+](=O)[O-])c2)n1,10%,-8,89µM*,6%,·,-22%
Cc1ccc(-c2cc(-c3n[nH]c(=S)n3C)c3ccccc3n2)cc1,?,-26,?,-30%,-10%,?
O=C(O)c1cc(N/N=C/c2ccc3c(c2)OCO3)ccc1Cl,?,-53*,?,39%,-24%,-25%
Cc1ccc(-c2csc3ncnc(SCC(=O)O)c23)cc1,-2%,-70*,-9%,17%,10%,2%
CCCCN(C)CCNC(=O)c1ccc2c(c1)NC(=O)CN2,·,·,0%,2%,·,1%
O=[N+]([O-])c1cc(Cl)cc2c1nc(NCCO)c1ccccc12,5%,26,-34%,-22%,-28%,-34%
O=C(/C=C\c1ccc(O)c(O)c1)O[C@@H](Cc1ccc(O)c(O)c1)C(=O)O,4.5µM*,·,·,·,·,·
CCn1cc(C(=O)OCC(=O)c2cc(C)n(-c3ccccc3F)c2C)c(=O)c2ccc(C)nc21,-4%,-19,?,?,-12%,40µM*
CC/C(=C\c1oc2cc3ccccc3cc2[n+]1CC)Nc1ccccc1,?,0,79µM*,42%,6%,-17%
COc1cc(CNCc2cccc(OC)c2OC)cc(OC)c1,·,-1,50%,?,27%[2.29 µM],25µM*
Cc1ccc(OCCCN(C)C)c(Br)c1,-25%,-6,79µM*,?,-6%,3.2µM*
O=C(O)C(Cc1ccccc1)n1c(=S)[nH]c2ccccc2c1=O (stereo unspecified),1%,0,-10%,48%,4%,14µM*
CCN1C(=O)C(CC(=O)Nc2ccc(OC)cc2)N(Cc2ccc3c(c2)OCO3)C1=S (stereo unspecified),?,2,-38%,8%,-7%,-6%
COCCn1c(SC2CCCCC2=O)nnc1-c1ccncc1 (stereo unspecified),-2%,-4,-7%,-12%,3%,?
CCCCC1=CC2=CC(=O)C(C)(OC(=O)c3cnc4ccccc4n3)C(=O)C2=CO1 (stereo unspecified),-2%,·,79µM*,·,·,·
Cc1c(C(N)=O)cc([N+](=O)[O-])cc1[N+](=O)[O-],1%,6,·,13%,·,-3%
Cc1cc(C)nc(SCc2nc3ccccc3n2C)n1,4%,1,-6%,61%,-3%,-3%
O=c1cc(CSc2n[nH]c(-c3ccncc3)n2)nc2sccn12,2%,?,?,19%,?,-28%
OCCNCCCCOc1cccc(Br)c1,6%,-4,3%,47%,-3%,-5%
Cc1ccccc1C(=O)NCCc1sc(-c2ccc(Cl)cc2)nc1C,·,·,1%,9%[57 µM],·,-8%
CCCOc1ccc(C(=O)NNC(=S)NC(=O)CC)cc1,-19%,·,14%[57.1 µM],21%,6%,32µM*

# From PubChem BioAssay
